# Measurements taken from PubChem BioAssay (Tox21).
# Several values for one entry are separate records, joined by “and”; a condition that tells them apart may be missing. Equal values may be shown once. Where a structure was tested more than once in an assay, its records may differ in their call. Activity calls are given as the source filed them. Where a call stands in place of a potency, no number is given. Unless noted, calls come from the whole dose curve; as a rule, active = well fitted curve in the direction sought with a large enough effect in the repeat runs; inconclusive = weak or mixed curves; inactive = no such curve, though single readings can be large; an effect the other way counts as inactive or inconclusive.
# Tests used:
# [1] = qHTS assay for small molecule agonists of the p53 signaling pathway (AID 651631; calls by dose curve; note: nearly all actives have a fitted effect of over 15% in size; note: potency is the fitted concentration of half-maximal effect)
# How it was run: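 We treat p53RE-bla HCT-116 cells with compounds for 16 h at 37 °C, add LiveBLAzer B/G FRET substrate for 2 h at room temperature, and measure fluorescence intensity.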
# [2] = qHTS assay for small molecules that induce genotoxicity in human embryonic kidney cells expressing luciferase-tagged ATAD5 (AID 651632); note: nearly all actives have a fitted effect of over 15% in size; note: potency is the fitted concentration of half-maximal effect
# How it was run: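 HEK293T cells carrying a luciferase reporter tagged to ATAD5 were exposed to compound or DMSO vehicle for 16 hr at 37C, 5% CO2. Amplite was added, and after 30 min at room temperature luciferase activity was read as a marker of ATAD5 induction.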
# [3] = qHTS assay for small molecule agonists of the p53 signaling pathway - cell viability (AID 651633; calls by dose curve;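 note: p53RE-bla HCT reporter cells with a stable beta-lactamase p53 reporter; nearly all actives have a fitted effect of over 30% in size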)
# How it was run: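 Viability counter-read: CellTiter-Glo luminescence (30 min, room temperature) in the same p53RE-bla plates. These plates had been exposed to compounds for 16 h at 37 C.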
# [4] = qHTS assay for small molecules that induce genotoxicity in human embryonic kidney cells expressing luciferase-tagged ATAD5 - cell viability (AID 651634; calls by dose curve; note: nearly all actives have a fitted effect of over 25% in size)
# How it was run: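 HEK293T cells expressing luciferase-tagged ATAD5 were exposed to compound or DMSO for 15.5 hr at 37C, 5% CO2. Viability was then read as live-cell protease activity by CellTiter-Fluor fluorescence after 30 min at 37C.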
# [5] = qHTS assay for small molecule disruptors of the mitochondrial membrane potential - cell viability (AID 720634; calls by dose curve; note: nearly all actives have a fitted effect of over 20% in size; note: potency is the fitted concentration of half-maximal effect)
# How it was run: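 HepG2 cells seeded overnight at 37 C, then exposed to compound or DMSO for 1 hr at 37 C, 5% CO2. m-MPI dye added, then CellTiter-Glo for 30 min at room temperature; viability read as ATP luminescence.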
# [6] = qHTS assay for small molecule disruptors of the mitochondrial membrane potential (AID 720635); note: potency is the fitted concentration of half-maximal effect
# How it was run: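 Mitochondrial membrane potential tracked with Mito-MPS dye, red aggregates (ex 540/em 590 nm) against green monomers (ex 490/em 535 nm). Compound treatment 1 hr at 37C, dye 30 min in HepG2.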
# [7] = qHTS assay to test for compound auto fluorescence at 590 nm (red) in HepG2 cells (AID 720674)
# How it was run: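 1 hr compound incubation on HepG2 cells, 37 C, 5% CO2; plate read ex 540 nm / em 590 nm; intensities reported as Rose Bengal sodium equivalents.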
# [8] = qHTS assay to test for compound auto fluorescence at 535 nm (green) in HepG2 cells (AID 720675)
# [9] = qHTS assay to test for compound auto fluorescence at 460 nm (blue) in HEK293 cells (AID 720678)
# How it was run: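 After cell attachment (4-5 hr, 37C), compounds were pinned onto HEK293 monolayers in 10% dialyzed FBS medium. The blue channel (405/460 nm) was read following overnight culture. Equivalency was calculated against triamterene.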
# [10] = qHTS assay to test for compound auto fluorescence at 590 nm (red) in HEK293 cells (AID 720679)
# How it was run: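 Plates of HEK293 cells (10% dialyzed FBS) are treated with 23 nL compound or DMSO vehicle after a 4-5 hr attachment period, incubated overnight at 37C, and read for red fluorescence at 540/590nm.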
# [11] = qHTS assay to test for compound auto fluorescence at 535 nm (green) in HEK293 cells (AID 720680)
# [12] = qHTS assay to test for compound auto fluorescence at 460 nm (blue) in HEK293 cell free culture (AID 720681)
# How it was run: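 Blue fluorescence (Ex 405/Em 460 nm, triamterene-equivalent) was read immediately after pin transfer of compound or DMSO into medium (DMEM, 10% FBS) without cells.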
# [13] = qHTS assay to test for compound auto fluorescence at 535 nm (green) in HEK293 cell free culture (AID 720682)
# How it was run: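 Green-channel intensity (Ex/Em 485/535 nm) was recorded from compound-treated wells containing only DMEM with 10% FBS. Fluorescein provided the equivalency standard.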
# [14] = qHTS assay to test for compound auto fluorescence at 590 nm (red) in HEK293 cell free culture (AID 720683)
# How it was run: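 Red-channel autofluorescence of compounds in culture medium (DMEM, 10% FBS), no cells, measured at 540/590 nm. Rose Bengal sodium is the reference fluorophore for equivalence.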
# [15] = qHTS assay to test for compound auto fluorescence at 590 nm (red) in HepG2 cell free culture (AID 720684)
# How it was run: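 Steps: dispense MEM/10% FBS medium, no cells; pin compound or DMSO vehicle; read red channel, Ex/Em 540/590 nm. Output given as Rose Bengal sodium equivalents.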
# [16] = qHTS assay to test for compound auto fluorescence at 460 nm (blue) in HepG2 cell free culture (AID 720685)
# How it was run: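 Compound (23 nL) or DMSO pinned into cell-free MEM with 10% FBS; blue fluorescence read at 405/460 nm excitation/emission, expressed as auto-fluorescence equivalency to triamterene.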
# [17] = qHTS assay to test for compound auto fluorescence at 460 nm (blue) in HepG2 cells (AID 720687)
# How it was run: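 Blue-channel autofluorescence (Ex/Em 405/460 nm, triamterene-equivalent) was measured after 1 hr compound exposure at 37 C, 5% CO2. Cells were HepG2, plated overnight at 37 C in MEM plus 10% FBS.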
# [18] = qHTS assay to test for compound auto fluorescence at 535 nm (green) in HepG2 cell free culture (AID 720686)
# [19] = biological target: Glucocorticoid receptor (Homo sapiens) (UniProt P04150); assay: qHTS assay to identify small molecule agonists of the glucocorticoid receptor (GR) signaling pathway (AID 720691; active = well fitted activation curve with a large enough effect in the signal ratio in the repeat runs, not every such curve was filed as active; inconclusive = weak or mixed curves, or effect the other way; inactive = no such curve, though single readings can be large or run the other way; the % refers to the signal ratio); conditions: GR-bla HeLa, beta-lactamase reporter ratio, 18 h
# Chain of Glucocorticoid receptor (Homo sapiens) (P04150 whole entry, looked up): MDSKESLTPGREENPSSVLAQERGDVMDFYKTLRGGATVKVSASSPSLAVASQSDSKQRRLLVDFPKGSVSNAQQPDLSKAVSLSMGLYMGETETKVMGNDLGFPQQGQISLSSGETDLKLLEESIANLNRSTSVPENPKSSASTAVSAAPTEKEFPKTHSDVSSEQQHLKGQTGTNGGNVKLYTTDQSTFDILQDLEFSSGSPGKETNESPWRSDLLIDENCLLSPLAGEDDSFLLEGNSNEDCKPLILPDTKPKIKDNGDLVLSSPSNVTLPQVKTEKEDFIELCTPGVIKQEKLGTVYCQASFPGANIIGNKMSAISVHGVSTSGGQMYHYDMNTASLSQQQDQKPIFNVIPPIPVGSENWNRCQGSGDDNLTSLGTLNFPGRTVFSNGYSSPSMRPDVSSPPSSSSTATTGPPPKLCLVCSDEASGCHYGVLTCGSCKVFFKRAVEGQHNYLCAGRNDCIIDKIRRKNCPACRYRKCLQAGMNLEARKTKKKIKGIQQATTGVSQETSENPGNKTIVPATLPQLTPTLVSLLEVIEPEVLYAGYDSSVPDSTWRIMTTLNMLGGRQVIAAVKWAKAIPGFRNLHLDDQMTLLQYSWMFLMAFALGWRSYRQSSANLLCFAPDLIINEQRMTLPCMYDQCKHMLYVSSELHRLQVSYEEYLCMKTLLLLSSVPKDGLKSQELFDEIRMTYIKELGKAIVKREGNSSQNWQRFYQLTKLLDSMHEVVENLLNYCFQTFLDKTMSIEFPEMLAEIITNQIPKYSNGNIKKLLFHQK
# How it was run: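 GR-bla HeLa cells (beta-lactamase reporter under glucocorticoid response element) were plated 4 h at 37 C/5% CO2, given compounds in DMSO, and incubated 18 h at 37 C. LiveBLAzer B/G FRET substrate was added for 2 h at room temperature, then fluorescence intensity read.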
# [20] = biological target: Glucocorticoid receptor (Homo sapiens) (UniProt P04150); assay: qHTS assay to identify small molecule antagonists of the glucocorticoid receptor (GR) signaling pathway (AID 720692; active = well fitted inhibition curve with a large enough effect in the signal ratio in the repeat runs, not every such curve was filed as active; inconclusive = weak or mixed curves, or effect the other way; inactive = no such curve, though single readings can be large or run the other way; the % refers to the signal ratio)
# How it was run: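 GR-bla HeLa cells (beta-lactamase reporter under glucocorticoid response element) were pre-plated 4 h at 37 C, treated with compounds plus 5 nM dexamethasone (final) for 18 h, then read by LiveBLAzer B/G FRET fluorescence after 2 h.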
# [21] = activation: at 62.4 µM (top of the series) unless noted
smiles,measurement,setting,value
c1ccc2ccccc2c1,Potency,[1],inactive
same,Potency,[2],inactive
same,Potency,[3],inactive
same,Potency,[4],inactive
same,Potency,[5],inactive
same,Potency,[6],inactive
same,outcome,[7],inactive
same,outcome,[8],inactive
same,Potency,[9],inactive
same,outcome,[10],inactive
same,outcome,[11],inactive
same,Potency,[12],inactive
same,outcome,[13],inactive
same,outcome,[14],inactive
same,outcome,[15],inactive
same,Potency,[16],inactive
same,outcome,[17],inactive
Oc1ccc(OCc2ccccc2)cc1,Potency,[1],9.02 µM (active)
same,Potency,[2],12.7 µM (active)
same,Potency,[3],inactive
same,Potency,[4],inactive
same,Potency,[5],inactive
same,outcome,[7],inactive
same,outcome,[8],inactive
same,Potency,[9],inactive
same,outcome,[10],inactive
same,outcome,[11],inactive
same,Potency,[12],inactive
same,outcome,[13],inactive
same,outcome,[14],inactive
same,outcome,[15],inactive
same,Potency,[16],inactive
same,outcome,[18],inactive
same,Potency,[19]; [21],inactive
C[C@@H]1O[C@@H](OC[C@H]2O[C@@H](Oc3c(-c4ccc(O)c(O)c4)oc4cc(O)cc(O)c4c3=O)[C@H](O)[C@@H](O)[C@@H]2O)[C@H](O)[C@H](O)[C@H]1O,Potency,[1],inactive
same,Potency,[2],inactive
same,Potency,[3],inactive
same,Potency,[4],inactive
same,Potency,[5],inactive
same,Potency,[6],inactive
same,outcome,[7],inactive
same,Potency,[9],inactive
same,outcome,[10],inactive
same,outcome,[11],inactive
same,Potency,[12],inactive
same,outcome,[14],inactive
same,outcome,[15],inactive
same,Potency,[16],inactive
same,outcome,[18],inactive
same,outcome,[17],inactive
same,Potency,[20],inactive
CCCCC(CC)COC(=O)/C=C\C(=O)OCC(CC)CCCC (stereo not given),Potency,[1],inactive
same,Potency,[2],inactive
same,Potency,[3],inactive
same,Potency,[4],inactive
same,Potency,[5],inactive
same,Potency,[6],inactive
same,outcome,[7],inactive
same,outcome,[8],inactive
same,outcome,[10],inactive
same,outcome,[11],inactive
same,Potency,[12],inactive
same,outcome,[14],inactive
same,outcome,[15],inactive
same,Potency,[16],inactive
same,outcome,[18],inactive
same,Potency,[19]; [21],inactive
COC(=O)Nc1nc2ccc(Sc3ccccc3)cc2[nH]1,Potency,[1],114 nM (active) and 68.6 nM (active)
same,Potency,[2],4.03 µM (active) and 12.2 µM (active)
same,Potency,[3],inactive
same,Potency,[4],inactive
same,Potency,[5],inactive
same,outcome,[7],inactive
same,outcome,[8],inactive
same,Potency,[9],inactive
same,outcome,[10],inactive
same,outcome,[11],inactive
same,Potency,[12],inactive
same,outcome,[13],inactive
same,outcome,[14],inactive
same,outcome,[15],inactive
same,Potency,[16],inactive
same,outcome,[18],inactive
same,outcome,[17],inactive
same,activation,[19]; [21],2.86% [inconclusive] [at 29.2 µM] (active)
same,activation,[19]; at 62.4 µM (top of the series),2.36% (inactive)
O=C(c1ccc(O)cc1)c1ccc(O)cc1O,Potency,[1],27.6 µM (active)
same,Potency,[2],inactive
same,Potency,[3],inactive
same,Potency,[4],inactive
same,Potency,[5],55 µM (active)
same,Potency,[6],19.5 µM (active) and 54.5 µM (active)
same,outcome,[8],inactive
same,Potency,[9],inactive
same,outcome,[10],inactive
same,outcome,[11],inactive
same,Potency,[12],inactive
same,outcome,[13],inactive
same,outcome,[14],inactive
same,outcome,[15],inactive
same,Potency,[16],inactive
same,outcome,[18],inactive
O=C(Oc1ccccc1)c1ccc(O)cc1,Potency,[1],inactive
same,Potency,[2],inactive
same,Potency,[3],inactive
same,Potency,[4],inactive
same,Potency,[5],61.1 µM (active)
same,Potency,[6],61.1 µM (active)
same,outcome,[8],inactive
same,Potency,[9],inactive
same,outcome,[10],inactive
same,outcome,[11],inactive
same,Potency,[12],inactive
same,outcome,[13],inactive
same,outcome,[14],inactive
same,outcome,[15],inactive
same,Potency,[16],inactive
same,outcome,[18],inactive
same,outcome,[17],inactive
CC(C)(C)C1CCC(O)CC1 (stereo not given),Potency,[1],inactive
same,Potency,[2],inactive
same,Potency,[3],inactive
same,Potency,[4],inactive
same,Potency,[5],inactive
same,Potency,[6],inactive
same,outcome,[7],inactive
same,outcome,[8],inactive
same,Potency,[9],inactive
same,outcome,[10],inactive
same,outcome,[11],inactive
same,Potency,[12],inactive
same,outcome,[13],inactive
same,outcome,[14],inactive
same,outcome,[15],inactive
same,Potency,[16],inactive
same,outcome,[17],inactive
same,Potency,[20],inactive
O=C1O[C@H](CO)[C@@H](O)[C@H](O)[C@H]1O,Potency,[1],inactive
same,Potency,[2],inactive
same,Potency,[3],inactive
same,Potency,[4],inactive
same,Potency,[5],inactive
same,Potency,[6],inactive
same,outcome,[7],inactive
same,outcome,[8],inactive
same,outcome,[10],inactive
same,outcome,[11],inactive
same,Potency,[12],inactive
same,outcome,[13],inactive
same,outcome,[14],inactive
same,Potency,[16],inactive
same,outcome,[18],inactive
same,outcome,[17],inactive
same,Potency,[19]; [21],inactive
same,Potency,[20],inactive
